Among the data in the supplement of paper PMC6555819 are PBM binding z-score values, retold here.

One test has as its system PPARg homodimer (NR concentration 180 nM). In words: PBM binding z-score (relative to random genomic background probes); higher = stronger binding; sequences stand for … in GC…GCGATTGACAGCGTAGAATGAAGG
Put shortly:
(§1)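 Antibodies against each partner of ligand-free nuclear receptor dimers (one per run) detected binding on custom Agilent 4×180K protein-binding microarrays after 1 h incubation. The double-stranded probes had 34-nt variable regions carrying direct-repeat seeds, single-nucleotide variants, half-site ablations and random human genomic background sequences. Binding z-scores, from regression-normalized fluorescence, use the random background probes as reference.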
Consider AGAATGAGGTTAAGTTCAGGGAAACAGAATACAT, for which the PBM binding z-score turned out to be 1.08.
CCTACTGGACCAAGGTCATTGATCAGTCAAAGCA showed a PBM binding z-score of 2.59.
Same read-out and setting: in the case of ATCTCTAGGTTAAGATAGTTCAGTGAATGCAAAT it was 1.36; in that of CAAACTAGTTCAAGAGGTCAAAGTCCGCTTCCCG, 5.22.
The sequence CCTACTGGGCCATTCAGAGGTCAATGATCATATG gave a PBM binding z-score of 1.92.
Sequence AGAATGGGGTTACCAAAGATCAGGGAAACGCTTG yielded a PBM binding z-score of 1.96.
For the sequence ATCGAAAGGTCCAAGGTGAGTATACCCACCCGAA, the PBM binding z-score worked out at 0.369.
In turn, ACTCGGATGACAAAGGTCAGAGCTACGCCAGTGA displayed a PBM binding z-score of 3.31.
The same measure, in the same setting: in the case of AGTCAAAGTTCATCTAGGTAACATAAGATATGCT it was 2.88.
Sequence CCTAGTTGGTCAAGGTCACACCCGCTATAGGTAC yielded a PBM binding z-score of 3.09.
The sequence TCTAGTTGGTCACGGAGGTCACAAACGACGGGTA registered a PBM binding z-score of 2.5.
AGAATGAGGTTAAACGTAGATCAGGGAAGAAAGT registered a PBM binding z-score of 1.3.
The same measure, in the same setting: in the case of ACTTACGGCTCAACGAGGTTATAGCACGCGTATA it was 0.463; in that of AATACAGGGTGACTAGGCCAGAGTAGGTACGAAT, 0.246; in that of GCTGCTAGTTCAACTGATGGTCAGCTAAAGCTCG, -0.347.
Turning to TAGCCTAGGTCATTCAGGGGCCAGCATAGAAAGC, the PBM binding z-score was found to be 1.32.
On the same count and under the same terms, in the case of TTGCCTAGGTCATTGGGCCAGTATAGTACGCATC it was 0.621; in that of AGAATGAGATTACCAAAGATCAGGGAAACGCTTG, -0.0322; in that of ATCGAAAGGTCGACCAGGTGAGTATACACCGTTT, 1.28.
Take CCTTACGGGTTACTCCAGGTTATAGCATCGGAGT: the PBM binding z-score was determined as 0.398.
In turn, TCTGCTAGGTCAACGTTGGTCAGCTAATCTGCTA gave a PBM binding z-score of 0.191.
ATATGTAGGATAGCTGGGGTCATTCAGACTAGGC gave a PBM binding z-score of 5.47.
In the case of CCTAGCAGGCCAATCTAGGTCACTCAAGGCTTGA, the PBM binding z-score was found to be 0.707.
The sequence CAAACTAGGTCACAGTGGTCAAAGTCCGTGCGTA showed a PBM binding z-score of 2.21.
The sequence CAAACTAGGTCACTAAAGGTCAAAGTCGAATGAC gave a PBM binding z-score of 5.36.
The sequence GCTTACGGGTCCAAGGTTATAGCATGAATAGAAT had a PBM binding z-score of 0.0227.
On to ATATGTAGGTTATCGGGTCATACAGTTTGCGCAT, for which the PBM binding z-score stood at 2.48.
Regarding TACCCTAGGTCATTCAGGGGCCAGTATAGAAAGC, the PBM binding z-score turned out to be 2.57.
In turn, TCTTGTAGATCAACAGGAGGTTAATAAAGATCGA showed a PBM binding z-score of 0.0813.
Take TCTAGTTGGTCTAAGGTCACACACTCGAAATGCG: the PBM binding z-score turned out to be 4.05.
On the same count and under the same terms, then TAGCCTAGGTCATGGGCCAGTGTACCACGCGAAC, with 1.42; and CCTACGGGGCCACGAAAGGTCATTGATTCAGTGA, with 3.09.
As to TCTTGTAGATCGATAGAGGTTAAGAAAGTGCGCT, the PBM binding z-score worked out at 0.199.
In turn, AGAATGAGGTTACCAAAGGTCAGGGAAACGCTTG yielded a PBM binding z-score of 4.43.
In turn, CCGAGTTGGTCAAGGTCACACACGCTATAGGTAC gave a PBM binding z-score of 3.6.
In the case of ACTTACGGGTCTACGAGGTTATAGCACGCGTATA, the PBM binding z-score worked out at 0.507.
The sequence AGTCAAAGTTCAGGACGACGTAACGTAAAGCACG showed a PBM binding z-score of 1.53.
For the sequence CGTCCAAGGTCAGCGGGTCAGTGAAAGCGACGTG, the PBM binding z-score worked out at 3.27.
ATATGTAGGTTAGCTGGGGTCCTTCAGACTAGGC yielded a PBM binding z-score of 1.13.
Regarding GATATAGGGTCAGCTAGAGGCCAGAGTATGGAAA, the PBM binding z-score turned out to be 1.99.

The test system of another test is PXR:RXRa (NR concentration 270 nM, RXRa partner concentration 90 nM). The description is as above. In outline: as §1
With AGAATGAGGTTAAGTTCAGGGAAACAGAATACAT, the PBM binding z-score came to 3.31.
In turn, CCTACTGGACCAAGGTCATTGATCAGTCAAAGCA returned a PBM binding z-score of 3.88.
Consider ATCTCTAGGTTAAGATAGTTCAGTGAATGCAAAT, for which the PBM binding z-score came to 3.05.
On the same count and under the same terms, then CAAACTAGTTCAAGAGGTCAAAGTCCGCTTCCCG, with 5.97; and CCTACTGGGCCATTCAGAGGTCAATGATCATATG, with 3.89; and AGAATGGGGTTACCAAAGATCAGGGAAACGCTTG, with 3.04.
ATCGAAAGGTCCAAGGTGAGTATACCCACCCGAA: the PBM binding z-score was 0.0935.
The sequence ACTCGGATGACAAAGGTCAGAGCTACGCCAGTGA came in with a PBM binding z-score of 3.68.
Regarding AGTCAAAGTTCATCTAGGTAACATAAGATATGCT, the PBM binding z-score worked out at 5.28.
As to CCTAGTTGGTCAAGGTCACACCCGCTATAGGTAC, the PBM binding z-score is 3.95.
In the case of TCTAGTTGGTCACGGAGGTCACAAACGACGGGTA, the PBM binding z-score was found to be 4.3.
Same read-out and setting: in the case of AGAATGAGGTTAAACGTAGATCAGGGAAGAAAGT it was 1.73.
Still for that read-out and setting: in the case of ACTTACGGCTCAACGAGGTTATAGCACGCGTATA it was 0.645.
On the same count and under the same terms, in the case of AATACAGGGTGACTAGGCCAGAGTAGGTACGAAT it was 0.11; in that of GCTGCTAGTTCAACTGATGGTCAGCTAAAGCTCG, 0.398.
In turn, TAGCCTAGGTCATTCAGGGGCCAGCATAGAAAGC came in with a PBM binding z-score of 2.37.
The same measure, in the same setting: in the case of TTGCCTAGGTCATTGGGCCAGTATAGTACGCATC it was 1.67.
The sequence AGAATGAGATTACCAAAGATCAGGGAAACGCTTG came in with a PBM binding z-score of -0.245.
ATCGAAAGGTCGACCAGGTGAGTATACACCGTTT registered a PBM binding z-score of 2.8.
Same read-out and setting: then CCTTACGGGTTACTCCAGGTTATAGCATCGGAGT, with 2.52.
TCTGCTAGGTCAACGTTGGTCAGCTAATCTGCTA had a PBM binding z-score of 1.56.
With ATATGTAGGATAGCTGGGGTCATTCAGACTAGGC, the PBM binding z-score was 5.76.
Still for that read-out and setting: then CCTAGCAGGCCAATCTAGGTCACTCAAGGCTTGA, with 1.51; and CAAACTAGGTCACAGTGGTCAAAGTCCGTGCGTA, with 2.03; and CAAACTAGGTCACTAAAGGTCAAAGTCGAATGAC, with 6.84.
For GCTTACGGGTCCAAGGTTATAGCATGAATAGAAT, the PBM binding z-score is 0.869.
As to ATATGTAGGTTATCGGGTCATACAGTTTGCGCAT, the PBM binding z-score was determined as 3.54.
On to TACCCTAGGTCATTCAGGGGCCAGTATAGAAAGC, for which the PBM binding z-score was 2.68.
Sequence TCTTGTAGATCAACAGGAGGTTAATAAAGATCGA gave a PBM binding z-score of 0.776.
The sequence TCTAGTTGGTCTAAGGTCACACACTCGAAATGCG came in with a PBM binding z-score of 4.79.
The sequence TAGCCTAGGTCATGGGCCAGTGTACCACGCGAAC gave a PBM binding z-score of 1.6.
Take CCTACGGGGCCACGAAAGGTCATTGATTCAGTGA: the PBM binding z-score is 6.2.
On the same count and under the same terms, in the case of TCTTGTAGATCGATAGAGGTTAAGAAAGTGCGCT it was 2.67; in that of AGAATGAGGTTACCAAAGGTCAGGGAAACGCTTG, 6.1.
In turn, CCGAGTTGGTCAAGGTCACACACGCTATAGGTAC returned a PBM binding z-score of 4.94.
The same measure, in the same setting: in the case of ACTTACGGGTCTACGAGGTTATAGCACGCGTATA it was 1.03; in that of AGTCAAAGTTCAGGACGACGTAACGTAAAGCACG, 2.18.
On the same count and under the same terms, then CGTCCAAGGTCAGCGGGTCAGTGAAAGCGACGTG, with 3.9; and ATATGTAGGTTAGCTGGGGTCCTTCAGACTAGGC, with 1.33; and GATATAGGGTCAGCTAGAGGCCAGAGTATGGAAA, with 3.23.
